For some assays here: Potency and affinity values are given separately.
Assays:
Design in all cases: scale not given: direction of the effect not stated beside the values
[1] = biological target: Protein translocase subunit SecA (Escherichia coli (strain K12)) (UniProt P10408); assay: Assay to Identify E. coli SecA ATPase Inhibitors; assay type: functional; conditions: 30 µM
[2] = biological target: T1, Ubiquitin-activating enzyme e1, putative (Leishmania donovani (strain BPK282A1)) (UniProt E9BSI1); assay: Leishmania donovani Ubiquitin Activating Enzyme (LdE1); assay type: functional; conditions: 30 µM
T1 sequence (whole entry): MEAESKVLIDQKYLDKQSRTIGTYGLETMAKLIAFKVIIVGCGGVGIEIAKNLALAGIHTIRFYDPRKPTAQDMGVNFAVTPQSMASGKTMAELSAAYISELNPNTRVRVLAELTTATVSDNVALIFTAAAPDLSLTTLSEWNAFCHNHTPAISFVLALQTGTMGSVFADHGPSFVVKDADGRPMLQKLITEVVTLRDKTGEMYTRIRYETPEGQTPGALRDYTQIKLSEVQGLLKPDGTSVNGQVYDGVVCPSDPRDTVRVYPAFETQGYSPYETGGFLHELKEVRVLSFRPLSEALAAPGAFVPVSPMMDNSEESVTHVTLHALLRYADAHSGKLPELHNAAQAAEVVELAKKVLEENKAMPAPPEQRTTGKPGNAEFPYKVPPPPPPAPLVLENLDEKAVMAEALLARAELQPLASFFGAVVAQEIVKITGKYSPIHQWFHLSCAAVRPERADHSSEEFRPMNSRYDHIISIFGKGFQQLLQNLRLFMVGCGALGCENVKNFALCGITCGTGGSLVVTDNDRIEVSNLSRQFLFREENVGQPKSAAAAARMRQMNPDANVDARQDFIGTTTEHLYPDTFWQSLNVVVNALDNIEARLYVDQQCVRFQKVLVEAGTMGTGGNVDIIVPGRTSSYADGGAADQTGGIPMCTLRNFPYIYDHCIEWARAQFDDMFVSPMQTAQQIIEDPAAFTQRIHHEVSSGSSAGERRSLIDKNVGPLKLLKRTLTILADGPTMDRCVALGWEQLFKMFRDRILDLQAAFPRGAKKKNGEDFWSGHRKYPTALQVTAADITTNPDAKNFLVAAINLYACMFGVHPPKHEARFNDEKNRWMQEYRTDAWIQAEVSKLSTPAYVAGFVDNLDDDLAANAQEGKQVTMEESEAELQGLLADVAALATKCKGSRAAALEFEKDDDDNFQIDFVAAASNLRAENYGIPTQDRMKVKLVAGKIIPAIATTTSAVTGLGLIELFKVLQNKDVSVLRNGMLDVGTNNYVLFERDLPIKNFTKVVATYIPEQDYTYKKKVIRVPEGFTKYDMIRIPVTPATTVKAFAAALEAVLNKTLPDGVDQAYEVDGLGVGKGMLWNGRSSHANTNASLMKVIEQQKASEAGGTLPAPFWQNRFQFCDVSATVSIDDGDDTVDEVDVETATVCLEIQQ

[3] = biological target: AMP-activated protein kinase, AMPK (Homo sapiens) (UniProt P54646+O43741+P54619+Q9UGJ0+Q9Y478+Q13131+Q9UGI9); assay: AMP-dependent Kinase enzyme assay. An in vitro enzyme assay that detects ADP turnover that is directly proportional to AMPK activity. This uses naive AMPK that is activated during the assay with MK-8722; assay type: functional; conditions: 30 µM
[4] = biological target: Sialic acid-binding Ig-like lectin 9 (Homo sapiens) (UniProt Q9Y336); assay: Hs-Siglec9 ALPHAscreen SOP 20170721; conditions: 10 µM
Trypanosoma cruzi = assay: Trypanosoma cruzi phosphomannomutase and mannose-1-phosphate guanylyltransferase assay; assay type: functional; conditions: 10 µM
[5] = biological target: T2, Arginase-2, mitochondrial (Homo sapiens) (UniProt P78540); assay: in vitro enzyme assay to detect the production of urea directly proportional to the activity of Arginase II; assay type: functional; conditions: 33.3 µM; further: in the data most compounds retested in dose-response had high values
T2 sequence (whole entry): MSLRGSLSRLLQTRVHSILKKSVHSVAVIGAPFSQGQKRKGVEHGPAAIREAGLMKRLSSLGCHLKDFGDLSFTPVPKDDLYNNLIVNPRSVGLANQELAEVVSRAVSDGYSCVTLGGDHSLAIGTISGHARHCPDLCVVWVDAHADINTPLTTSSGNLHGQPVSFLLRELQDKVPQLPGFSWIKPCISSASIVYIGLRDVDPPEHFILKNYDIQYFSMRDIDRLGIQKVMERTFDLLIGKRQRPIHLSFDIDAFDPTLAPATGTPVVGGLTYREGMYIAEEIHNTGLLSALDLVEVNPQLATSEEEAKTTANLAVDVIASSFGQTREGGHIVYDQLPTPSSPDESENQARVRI

[6] = biological target: T3, Proteasome subunit beta (Trypanosoma cruzi) (UniProt O96673); assay: Trypanosoma cruzi proteasome chymotrypsin-like activity (TcProtChymo) assay.; further: in the data most compounds retested in dose-response had high values; assay type: functional; conditions: 9.37 µM
T3 sequence (whole entry): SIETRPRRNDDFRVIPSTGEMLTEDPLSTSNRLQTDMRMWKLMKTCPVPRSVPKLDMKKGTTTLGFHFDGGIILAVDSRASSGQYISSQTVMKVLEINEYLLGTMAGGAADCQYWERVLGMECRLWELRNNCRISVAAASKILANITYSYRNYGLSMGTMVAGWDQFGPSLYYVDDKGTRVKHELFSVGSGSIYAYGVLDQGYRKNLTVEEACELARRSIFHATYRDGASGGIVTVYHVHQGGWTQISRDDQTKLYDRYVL

Homo sapiens = organism: Homo sapiens; assay: To identify inhibition of the IFN signalling (Jak-Stat) pathway via expression of an eGFP reporter gene under the control of an IFN-stimulated response element (ISRE) containing MxA promoter.; assay type: functional; conditions: 30 µM
[7] = biological target: T4, Tyrosyl-tRNA synthetase, putative (Trypanosoma cruzi (strain CL Brener)) (UniProt Q4DSP6); assay: Trypanosoma cruzi tyrosyl tRNA synthetase (TcYRS) _High Tyrosine SOP; assay type: functional; conditions: 30 µM; further: in the data most compounds retested in dose-response had high values
T4 sequence (whole entry): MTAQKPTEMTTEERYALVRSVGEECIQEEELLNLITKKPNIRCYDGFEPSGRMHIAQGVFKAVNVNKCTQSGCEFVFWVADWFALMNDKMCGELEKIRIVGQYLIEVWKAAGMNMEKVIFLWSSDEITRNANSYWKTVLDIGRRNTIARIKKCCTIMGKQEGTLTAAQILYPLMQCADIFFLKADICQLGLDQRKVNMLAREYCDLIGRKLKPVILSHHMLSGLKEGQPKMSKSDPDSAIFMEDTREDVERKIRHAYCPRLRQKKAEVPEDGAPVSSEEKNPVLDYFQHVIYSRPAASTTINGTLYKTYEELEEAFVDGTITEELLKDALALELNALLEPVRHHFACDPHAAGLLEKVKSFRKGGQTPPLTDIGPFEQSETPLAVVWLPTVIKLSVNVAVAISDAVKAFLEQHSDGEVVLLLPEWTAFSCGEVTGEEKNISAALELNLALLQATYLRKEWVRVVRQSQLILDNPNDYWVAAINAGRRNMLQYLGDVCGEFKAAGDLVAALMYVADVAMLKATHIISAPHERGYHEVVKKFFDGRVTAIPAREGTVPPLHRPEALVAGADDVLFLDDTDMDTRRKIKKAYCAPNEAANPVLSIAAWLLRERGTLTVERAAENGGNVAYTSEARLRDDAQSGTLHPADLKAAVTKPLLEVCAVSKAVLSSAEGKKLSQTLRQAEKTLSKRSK

[8] = biological target: T4, Tyrosyl-tRNA synthetase, putative (Trypanosoma cruzi (strain CL Brener)); assay: Trypanosoma cruzi tyrosyl tRNA synthetase (TcYRS) SOP; assay type: functional; conditions: 30 µM
[9] = biological target: Chromo domain-containing protein 1 (Saccharomyces cerevisiae (strain ATCC 204508 / S288c) (Baker's yeast)) (UniProt P32657); assay: ScCHD-1 Enzyme Inhibition Assay; assay type: functional; conditions: 30 µM; further: in the data most compounds retested in dose-response had high values
Sequence of Chromo domain-containing protein 1 (Saccharomyces cerevisiae (strain ATCC 204508 / S288c) (Baker's yeast)) (P32657 whole entry, the tested form may be a part): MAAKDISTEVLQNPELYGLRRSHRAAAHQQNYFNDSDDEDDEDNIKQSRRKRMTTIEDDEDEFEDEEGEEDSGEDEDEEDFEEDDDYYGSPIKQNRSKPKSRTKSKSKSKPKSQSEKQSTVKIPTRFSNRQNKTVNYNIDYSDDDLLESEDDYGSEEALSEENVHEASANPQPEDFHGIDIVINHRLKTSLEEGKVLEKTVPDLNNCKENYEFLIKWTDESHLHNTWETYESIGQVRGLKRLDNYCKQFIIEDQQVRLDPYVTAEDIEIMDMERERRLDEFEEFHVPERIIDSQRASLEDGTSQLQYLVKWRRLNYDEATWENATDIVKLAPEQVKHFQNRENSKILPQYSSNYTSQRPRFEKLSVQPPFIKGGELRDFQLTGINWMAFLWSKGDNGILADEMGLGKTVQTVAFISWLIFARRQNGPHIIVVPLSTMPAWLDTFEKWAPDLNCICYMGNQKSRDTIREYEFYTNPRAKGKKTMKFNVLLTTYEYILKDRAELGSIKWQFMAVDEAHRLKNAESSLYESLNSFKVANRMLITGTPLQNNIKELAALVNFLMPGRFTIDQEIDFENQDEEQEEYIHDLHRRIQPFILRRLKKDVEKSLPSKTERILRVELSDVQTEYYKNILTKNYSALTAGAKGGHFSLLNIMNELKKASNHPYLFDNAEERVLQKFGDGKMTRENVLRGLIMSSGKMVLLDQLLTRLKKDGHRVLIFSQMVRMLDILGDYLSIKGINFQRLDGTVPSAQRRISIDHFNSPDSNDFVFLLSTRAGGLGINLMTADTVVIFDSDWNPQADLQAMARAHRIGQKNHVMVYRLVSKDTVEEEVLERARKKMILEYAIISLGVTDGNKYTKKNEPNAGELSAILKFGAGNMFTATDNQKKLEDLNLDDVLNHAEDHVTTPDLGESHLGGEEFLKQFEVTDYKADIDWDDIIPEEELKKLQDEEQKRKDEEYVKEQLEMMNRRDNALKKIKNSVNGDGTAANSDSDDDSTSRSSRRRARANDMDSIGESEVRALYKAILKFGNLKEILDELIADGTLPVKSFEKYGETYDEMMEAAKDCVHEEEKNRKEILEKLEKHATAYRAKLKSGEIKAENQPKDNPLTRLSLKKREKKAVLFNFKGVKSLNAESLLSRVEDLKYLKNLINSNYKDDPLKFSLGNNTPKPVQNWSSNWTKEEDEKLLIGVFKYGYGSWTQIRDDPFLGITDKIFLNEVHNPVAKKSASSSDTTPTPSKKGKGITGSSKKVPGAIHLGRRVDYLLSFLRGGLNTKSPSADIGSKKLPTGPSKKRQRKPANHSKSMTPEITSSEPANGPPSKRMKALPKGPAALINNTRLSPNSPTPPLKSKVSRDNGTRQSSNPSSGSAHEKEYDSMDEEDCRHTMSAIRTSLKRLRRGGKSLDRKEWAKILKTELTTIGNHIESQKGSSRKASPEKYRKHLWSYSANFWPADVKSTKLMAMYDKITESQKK

Sequence of Sialic acid-binding Ig-like lectin 9 (Homo sapiens) (Q9Y336 whole entry): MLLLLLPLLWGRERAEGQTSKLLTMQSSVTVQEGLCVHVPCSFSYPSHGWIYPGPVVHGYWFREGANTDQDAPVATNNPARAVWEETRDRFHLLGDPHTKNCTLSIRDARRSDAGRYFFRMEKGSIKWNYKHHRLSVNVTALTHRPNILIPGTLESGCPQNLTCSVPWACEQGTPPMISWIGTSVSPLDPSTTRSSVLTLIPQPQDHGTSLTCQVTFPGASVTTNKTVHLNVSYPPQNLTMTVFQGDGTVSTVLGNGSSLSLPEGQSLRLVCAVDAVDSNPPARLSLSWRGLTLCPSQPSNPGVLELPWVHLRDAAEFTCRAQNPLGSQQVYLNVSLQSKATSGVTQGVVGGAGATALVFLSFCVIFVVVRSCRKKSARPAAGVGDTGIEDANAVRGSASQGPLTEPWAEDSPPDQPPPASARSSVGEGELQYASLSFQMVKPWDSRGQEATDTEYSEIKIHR
Sequence of Protein translocase subunit SecA (Escherichia coli (strain K12)) (P10408 whole entry): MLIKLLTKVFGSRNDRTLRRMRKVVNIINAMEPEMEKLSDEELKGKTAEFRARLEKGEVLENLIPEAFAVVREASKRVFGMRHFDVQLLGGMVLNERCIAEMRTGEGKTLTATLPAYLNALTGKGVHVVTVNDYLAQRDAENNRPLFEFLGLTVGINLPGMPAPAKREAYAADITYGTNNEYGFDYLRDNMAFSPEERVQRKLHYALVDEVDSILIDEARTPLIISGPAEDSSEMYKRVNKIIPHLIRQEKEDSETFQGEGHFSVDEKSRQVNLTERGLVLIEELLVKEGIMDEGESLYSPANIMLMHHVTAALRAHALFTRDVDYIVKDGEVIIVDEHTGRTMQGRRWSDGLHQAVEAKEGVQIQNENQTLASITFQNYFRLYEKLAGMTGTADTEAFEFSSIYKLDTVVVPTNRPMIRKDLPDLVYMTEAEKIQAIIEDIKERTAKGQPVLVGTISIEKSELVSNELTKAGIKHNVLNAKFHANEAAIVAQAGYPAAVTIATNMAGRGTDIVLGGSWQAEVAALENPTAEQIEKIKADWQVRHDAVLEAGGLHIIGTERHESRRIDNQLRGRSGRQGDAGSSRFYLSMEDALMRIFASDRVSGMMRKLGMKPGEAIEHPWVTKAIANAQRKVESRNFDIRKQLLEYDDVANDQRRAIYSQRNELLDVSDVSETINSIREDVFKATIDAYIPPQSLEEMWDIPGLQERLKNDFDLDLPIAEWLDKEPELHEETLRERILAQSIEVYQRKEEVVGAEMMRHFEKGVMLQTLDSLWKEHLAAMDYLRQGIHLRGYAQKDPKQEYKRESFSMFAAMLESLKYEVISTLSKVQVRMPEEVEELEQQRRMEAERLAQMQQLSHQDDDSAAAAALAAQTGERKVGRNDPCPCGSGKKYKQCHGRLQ

Structure (SMILES)	Percent Effect [1] [%]	Percent Effect [2] [%]	Percent Effect [3] [%]	Percent Effect [4] [%]	Percent Effect (Trypanosoma cruzi) [%]	Percent Effect [5] [%]	Percent Effect [6] [%]	Percent Effect (Homo sapiens) [%]	Percent Effect [7] [%]	Percent Effect [8] [%]	Percent Effect [9] [%]
Cc1cnn(C2CCCN(C(=O)c3cn4cccnc4n3)C2)c1 (configuration not stated)	-4.17	8.11	-11.5	17.1	1.04	-6.01	1.62	7.34	7.39	16.1	-12.7
CCc1csc(C2CCCN(C(=O)c3cnn(CC)c3)C2)n1 (configuration not stated)	-1.78	-2.63	68.6	-1.18	-1.46	3.55	6.04	6.86	3.19	-2.6	-7.82
CN(Cc1ccccn1)C1COC2(CCN(Cc3nccs3)CC2)C1 (configuration not stated)	-4.64	21.3	-8.85	-0.12	1.35	-57.5	12.8	5.05	5.21	20	-11.7
O=C(c1ccc[nH]1)N1C[C@H]2CC[C@@H]1CN(c1ncccn1)C2	-5.19	5.2	7.19	11.1	2.26	-9.65	6.49	-14.3	6.45	13.6	-0.0272
CN1CCN(C2CCN(CC(=O)NCC(F)(F)F)CC2)C1=O	-6.45	15.2	-9.09	10.9	7.46	-3.8	5.32	-11.8	3.45	13.9	-3.32
COc1cccc2c1OCC(CNC(=O)CNC(N)=O)C2 (configuration not stated)	-5.81	10.8	-3.03	22.4	7.33	1.24	4.72	-5.45	5.38	13.6	-9.37
Cc1cc(C)n(CC2CCCN2C(=O)c2ccc3[nH]nnc3c2)n1 (configuration not stated)	-4.12	5.48	5.75	0.134	-2.35	5.46	14.4	4.89	1.07	10	-3.11
N#Cc1cc(NC(=O)C2CC=CC2)ccc1N1CCC(O)CC1	-3.63	2.7	-2.38	4.36	-0.193	1.91	7.41	0.178	2.65	7.32	-2.26
Cc1cc(C(=O)N2CCc3ncc(CN4CCOCC4)n3CC2)no1	-4.01	0	1.62	0.585	0.0978	-15.6	-3.51	-3.46	-3.24	-5.13	8.28
CC(NC(=O)CCc1cccs1)c1nnc2n1CCC2 (configuration not stated)	-4.31	2.7	-7.36	7.21	1.95	-0.554	7.18	-0.332	5.94	18.3	1.69
O=C(NCC1CC1)C1CN(C(=O)c2ccncc2)CC12CCOCC2 (configuration not stated)	1.79	15.6	-0.39	-4.66	0.296	4.52	17.6	28.1	2.12	19.2	-10.9
Cc1nc2ccccn2c1CN(Cc1cccnc1)CC1CCCO1 (configuration not stated)	-1.83	-2.74	2.15	0.744	-6.27	0.455	7.63	13.7	-2.15	-2.5	-1.23
N#Cc1ccc(OCCN2CCc3c(ncn3C3CC3)C2)cc1	-3.1	23.4	-12.7	-6.96	-1.31	0	7.26	-0.819	13.6	9.76	-10.1
Cc1cnn(CCNCc2ccc(F)cc2Cl)c1	-3.52	8.11	-1.08	10.9	-1.02	0.554	10.9	-9.92	1.98	13.4	1.6
CS(=O)(=O)CC(=O)N1C[C@@H]2COC[C@]2(c2nnc(C3CC3)o2)C1	-5.11	21.3	-7.29	-4.69	3.86	-53.9	14	19.8	3.12	22.5	-11.9
Cn1cnc(-c2cc(C(=O)N3CCOCC3)c3ccccn23)c1	-2.02	10.8	17.9	-4.69	-3.42	17.5	26.6	-15.6	3.24	10.3	-3.5
O=C(NCCN1CCc2ccccc2C1)c1scnc1Cl	-2.6	13.2	-2.29	-8.63	6.26	-3.24	18	6.79	-6.4	23.5	-6.08
COc1ccccc1C(=O)N1CC(Cc2nccc3ccn(C)c23)C1	-7.05	17.6	2.79	6.36	4.15	-2.09	6.4	13.2	6.45	14.3	-16.6
Cc1nc(CN(C)C(=O)Nc2cnn(CC3CCCO3)c2)cs1 (configuration not stated)	-3.47	-5.41	-27.6	1.65	-0.965	0.952	5.86	15	-6.88	-9.76	0.495
CCOCC1CN(C(=O)N(C)C)Cc2nn(C)cc21 (configuration not stated)	-3.04	8	-0.352	2.29	-0.579	-40.3	8.03	-8.7	1.04	10	-7.3
Cc1nc(CN2CCCN(CCOc3cccc(C#N)c3)CC2)no1	-0.969	13.2	-4.74	-2.13	-7.38	3.24	16.3	7.6	6.4	11.1	-9.28
CCCS(=O)(=O)N1CCN(c2cc(-n3cnc(C)c3C)nc(C)n2)CC1	-2.71	0	2.33	-0.358	-3.25	9.65	3.16	-2.89	1.07	-3.7	2.9

— ChEMBL document CHEMBL3988442, “University of Dundee, Small-Polar-MMV Screening Library” (2021)
